Active and inactive are the calls of the source. Rule for the calls: active = hit-call score of the fitted dose curve at least 0.9, where 1 is the maximum; inactive = score below 0.9.
These molecules were tested on Human Leukocyte Antigen - DR isotype (HLADR), HLA-DRA (gene 3122) (assay: BSK_CASM3C_HLADR: BioMAP Diversity Plus: CASM3C Assay for Human Leukocyte Antigen - DR isotype (HLADR) Biomarker Activity (AID 2283043;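 note: cell-surface HLA-DR protein level quantified by ELISA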)). Details: primary human coronary artery smooth muscle cells; actives raise or lower the signal.

Row | Compound | outcome | AC50
1 | c1ccc2ncccc2c1 | inactive | 
2 | CC(C)c1nnc2ccc(-c3ocnc3-c3cc(F)ccc3F)cn12 |  | 0.561 µM (active)
3 | CCCCCCCCN(C)C | inactive | 
4 | O=C(NO)C1(NS(=O)(=O)c2ccc(Oc3ccc(F)cc3)cc2)CCOCC1 | inactive | 
5 | O=C(O)[C@H](O)[C@@H](O)C(=O)O | inactive | 
6 | CC(C)CCCCCCOC(=O)C1CCCCC1C(=O)OCCCCCCC(C)C (centres undefined) | inactive | 
7 | NC(=O)NN=Cc1ccc([N+](=O)[O-])o1 | inactive | 
8 | OCc1ccccc1 | inactive | 
9 | OC(CCl)CCl | inactive | 
10 | NC(=O)N(O)[C@@H]1COc2cc(OCc3ccccc3)ccc21 | inactive | 
11 | Cc1ncc([C@@H](CCCCCCc2ccc3c(n2)NCCC3)CC(=O)O)cn1 | inactive | 
12 | CCCCCCCCCCCCCCCCOS(=O)(=O)O | inactive | 
13 | COc1cc(C(C)C)c2c(c1)S(=O)(=O)N(COc1cc(=O)n3cccc(OCCN4CCCCC4)c3n1)C2=O | inactive | 
14 | CC(=O)c1ccccc1 | inactive | 
15 | CCCCOC(=O)c1ccccc1 | inactive | 
16 | Cc1nc(-c2ccccn2)ncc1C(=O)Nn1cc(C)c2cc(F)ccc21 | inactive | 
17 | CC[C@H](C)C(=O)O[C@H]1C[C@H](O)C=C2C=C[C@H](C)[C@H](CC[C@@H](O)C[C@@H](O)CC(=O)O)[C@H]21 | inactive | 
18 | C=CCc1cc(S(=O)(=O)c2ccc(O)c(CC=C)c2)ccc1O |  | 13.6 µM (active)
19 | CCc1ccc(O)c(C(C)(C)C)c1 | inactive | 
20 | OCCC(F)(F)C(F)(F)C(F)(F)C(F)(F)F | inactive | 
21 | OCc1c[nH]c2ccccc12 | inactive | 
22 | CCCCCCOC(=O)CC(CC(=O)OCCCCCC)(OC(=O)CCC)C(=O)OCCCCCC | inactive | 
23 | OCCOCCOCCO | inactive | 
24 | CCc1cccc(CC)c1N | inactive | 
25 | COCc1nnc(-c2ccc[n+]([O-])c2)n1-c1c(Cl)c(Cl)cc2[nH]c(=O)c(=O)[nH]c12 | inactive | 
26 | NC(=O)N1c2ccccc2C=Cc2ccccc21 | inactive | 
27 | FC(F)=C(F)C(F)(F)C(F)(F)C(F)(F)C(F)(F)C(F)(F)C(F)(F)F | inactive | 

These molecules were tested on Macrophage colony-stimulating factor (MCSF), CSF1 (gene 1435) (assay: BSK_CASM3C_MCSF: BioMAP Diversity Plus: CASM3C Assay for Macrophage colony-stimulating factor (MCSF) Biomarker Activity (AID 2283044;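 note: M-CSF protein amount quantified by ELISA after 24 h exposure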)). Details: primary human coronary artery smooth muscle cells; actives raise or lower the signal.

Row | Compound | outcome | AC50
28 | c1ccc2ncccc2c1 | inactive | 
29 | CC(C)c1nnc2ccc(-c3ocnc3-c3cc(F)ccc3F)cn12 | inactive | 
30 | CCCCCCCCN(C)C | inactive | 
31 | O=C(NO)C1(NS(=O)(=O)c2ccc(Oc3ccc(F)cc3)cc2)CCOCC1 | inactive | 
32 | O=C(O)[C@H](O)[C@@H](O)C(=O)O | inactive | 
33 | CC(C)CCCCCCOC(=O)C1CCCCC1C(=O)OCCCCCCC(C)C (centres undefined) | inactive | 
34 | NC(=O)NN=Cc1ccc([N+](=O)[O-])o1 | inactive | 
35 | OCc1ccccc1 | inactive | 
36 | OC(CCl)CCl | inactive | 
37 | NC(=O)N(O)[C@@H]1COc2cc(OCc3ccccc3)ccc21 | inactive | 
38 | Cc1ncc([C@@H](CCCCCCc2ccc3c(n2)NCCC3)CC(=O)O)cn1 | inactive | 
39 | CCCCCCCCCCCCCCCCOS(=O)(=O)O | inactive | 
40 | COc1cc(C(C)C)c2c(c1)S(=O)(=O)N(COc1cc(=O)n3cccc(OCCN4CCCCC4)c3n1)C2=O | inactive | 
41 | CC(=O)c1ccccc1 | inactive | 
42 | CCCCOC(=O)c1ccccc1 | inactive | 
43 | Cc1nc(-c2ccccn2)ncc1C(=O)Nn1cc(C)c2cc(F)ccc21 | inactive | 
44 | CC[C@H](C)C(=O)O[C@H]1C[C@H](O)C=C2C=C[C@H](C)[C@H](CC[C@@H](O)C[C@@H](O)CC(=O)O)[C@H]21 | inactive | 
45 | C=CCc1cc(S(=O)(=O)c2ccc(O)c(CC=C)c2)ccc1O |  | 28.2 µM (active)
46 | CCc1ccc(O)c(C(C)(C)C)c1 | inactive | 
47 | OCCC(F)(F)C(F)(F)C(F)(F)C(F)(F)F | inactive | 
48 | OCc1c[nH]c2ccccc12 | inactive | 
49 | CCCCCCOC(=O)CC(CC(=O)OCCCCCC)(OC(=O)CCC)C(=O)OCCCCCC | inactive | 
50 | OCCOCCOCCO | inactive | 
51 | CCc1cccc(CC)c1N | inactive | 
52 | COCc1nnc(-c2ccc[n+]([O-])c2)n1-c1c(Cl)c(Cl)cc2[nH]c(=O)c(=O)[nH]c12 | inactive | 
53 | NC(=O)N1c2ccccc2C=Cc2ccccc21 | inactive | 
54 | FC(F)=C(F)C(F)(F)C(F)(F)C(F)(F)C(F)(F)C(F)(F)C(F)(F)F | inactive | 

Source: PubChem BioAssay (EPA / NIEHS)
